Data as given in PubChem BioAssay (NCATS).
Records with an inconclusive call do not appear. Where a call stands in place of a potency, no number is given. Activity calls are given as the source filed them. Calls follow the shape of the dose curve; as a rule, active = well fitted curve in the direction sought with a large enough effect; inconclusive = small, poorly fitted or top-dose-only effect, or another doubt; inactive = no such curve, though single readings can be large; an effect the other way counts as inactive or inconclusive. Where a SMILES comes first, the peptide text is derived from it. [ ]: non-standard residue; d: D form. pGlu = O=C1CC[C@@H](C(=O)O)N1

molecular target: Tyrosine-protein phosphatase non-receptor type substrate 1 (Homo sapiens) + Leukocyte surface antigen CD47 (Homo sapiens) (UniProt P78324+Q08722); assay: CD47-SIRPalpha protein protein interaction - Alpha assay qHTS validation (AID 1347059); details: AlphaScreen CD47-His/biotin-SIRPalpha binding, LOPAC; series mostly up to 38.3 µM;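 also: bead proximity luminescence from CD47 binding SIRPalpha after compound preincubation with SIRPalpha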; also: potency is read from the fitted curve at half-maximal effect
Sequence (P78324 whole entry, looked up, the tested form may be a part): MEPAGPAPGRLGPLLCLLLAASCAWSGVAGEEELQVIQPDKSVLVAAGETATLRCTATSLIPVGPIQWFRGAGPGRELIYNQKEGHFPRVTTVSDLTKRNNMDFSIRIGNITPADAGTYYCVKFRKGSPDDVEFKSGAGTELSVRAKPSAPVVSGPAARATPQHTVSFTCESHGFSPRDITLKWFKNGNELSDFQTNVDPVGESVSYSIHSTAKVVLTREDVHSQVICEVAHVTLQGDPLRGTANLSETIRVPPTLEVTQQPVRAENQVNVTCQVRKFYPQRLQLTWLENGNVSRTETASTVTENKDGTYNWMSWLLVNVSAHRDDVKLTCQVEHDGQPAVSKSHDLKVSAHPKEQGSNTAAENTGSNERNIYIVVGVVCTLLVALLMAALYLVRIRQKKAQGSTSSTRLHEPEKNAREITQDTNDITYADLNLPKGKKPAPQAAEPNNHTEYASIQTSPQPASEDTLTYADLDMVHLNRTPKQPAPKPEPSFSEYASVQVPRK
Sequence (Q08722 whole entry, looked up, the tested form may be a part): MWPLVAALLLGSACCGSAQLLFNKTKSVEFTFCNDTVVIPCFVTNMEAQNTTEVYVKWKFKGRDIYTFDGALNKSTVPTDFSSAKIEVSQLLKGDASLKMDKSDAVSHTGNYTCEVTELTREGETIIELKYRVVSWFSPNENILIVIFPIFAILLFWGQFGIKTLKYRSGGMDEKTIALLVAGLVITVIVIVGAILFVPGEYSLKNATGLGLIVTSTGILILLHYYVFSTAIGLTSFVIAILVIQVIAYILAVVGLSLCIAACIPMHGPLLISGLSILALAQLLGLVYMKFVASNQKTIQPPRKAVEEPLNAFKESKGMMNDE
Procedure, shortened: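 In PBS (pH 7.4) with 0.05% IGEPAL CA-630, compound is preincubated with biotin-Avi-SIRPalpha ectodomain before His-CD47 ectodomain and affinity beads are added. Light-protected room-temperature incubations; AlphaScreen readout.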

SMILES	Potency
COC(=O)C1=CO[C@@H](O)[C@@H]2C(CO)=CC[C@H]12	inactive
N[C@@H](Cn1ccc(=O)c(O)c1)C(=O)O	0.0585 µM (active)
CN(C)c1cc2c(Nc3ccc4c(cnn4Cc4ccccc4)c3)ncnc2cn1	inactive

molecular target: Parathyroid hormone/parathyroid hormone-related peptide receptor (Homo sapiens) (UniProt Q03431); assay: qHTS for PTHR1 Agonists: Optimization Screen against the NCGC LOPAC library (AID 1347079); details: HEK293 GP2 PTHR1 GloSensor cAMP luminescence, 1 h; series mostly up to 57.1 µM;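 also: GloSensor cAMP luminescence in HEK-293 GP2 cells expressing human PTHR1 with IBMX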
Sequence (Q03431 whole entry, looked up): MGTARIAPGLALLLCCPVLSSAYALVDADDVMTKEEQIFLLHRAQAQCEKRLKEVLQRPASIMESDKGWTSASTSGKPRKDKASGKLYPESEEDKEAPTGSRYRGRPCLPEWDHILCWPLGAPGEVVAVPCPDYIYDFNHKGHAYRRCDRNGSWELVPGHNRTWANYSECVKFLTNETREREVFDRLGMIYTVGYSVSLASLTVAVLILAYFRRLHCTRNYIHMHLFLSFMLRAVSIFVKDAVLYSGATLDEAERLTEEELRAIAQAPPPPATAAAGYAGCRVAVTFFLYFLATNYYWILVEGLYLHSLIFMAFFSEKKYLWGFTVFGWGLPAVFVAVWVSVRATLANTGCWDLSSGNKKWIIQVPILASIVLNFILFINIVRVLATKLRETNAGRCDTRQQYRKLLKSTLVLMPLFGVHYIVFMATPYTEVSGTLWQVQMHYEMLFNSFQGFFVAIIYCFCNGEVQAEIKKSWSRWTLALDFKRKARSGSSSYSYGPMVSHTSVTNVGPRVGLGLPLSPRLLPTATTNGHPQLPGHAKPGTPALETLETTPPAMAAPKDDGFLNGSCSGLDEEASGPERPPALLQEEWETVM
Procedure, shortened: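 HEK-293 GP2 cells, PTHR1 + GloSensor cAMP; 3000 cells/well, o/n. Luciferin + IBMX 0.5mM each (stock), 1 hr 37C. Cpd titration, 1 hr 37C. Lum after 15 min RT. Ctrl M-PTH(1-15) top 10uM.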

SMILES	outcome
COC(=O)C1=CO[C@@H](O)[C@@H]2C(CO)=CC[C@H]12	inactive
N[C@@H](Cn1ccc(=O)c(O)c1)C(=O)O	inactive
CN(C)c1cc2c(Nc3ccc4c(cnn4Cc4ccccc4)c3)ncnc2cn1	inactive

tested on: not listed separately; assay: qHTS of pediatric cancer cell lines to identify multiple opportunities for drug repurposing: Primary screen for TC32 cells (AID 1347089); details: TC32 Ewing sarcoma viability, CellTiter-Glo luminescence, 48 h; series mostly up to 45.8 µM; also: nearly all actives have a fitted effect of over 60% in size; also: potency is read from the fitted curve at half-maximal effect
Procedure, shortened: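 qHTS, TC32, 48 h drug treatment, CellTiter-Glo luminescence as a proxy for metabolically active cells; primary top concentration 46 µM (MIPE 11-pt, NPC 8-pt); confirmatory 11-pt.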

SMILES	Potency
Cc1cc(O)c2c(O)c3c(O)cccc3cc2c1	inactive
CCCCCCn1c(=O)c2c(ncn2C)n(C)c1=O	inactive
O=c1[nH]c2ccccc2c(=O)n1CCCl	inactive
CCc1cccc2c(CCO)c[nH]c12	inactive
C#CC(C)(CC)OC(=O)c1ccccc1C(=O)O (configuration not stated)	inactive
C[N+]1(CC2COC(c3ccccc3)(c3ccccc3)O2)CCCCC1 (configuration not stated)	inactive
[O-][n+]1cccc(/C(Cl)=N/OC[C@@H](O)CN2CCCCC2)c1	inactive
C[C@H]1C[C@H]2[C@@H]3CCC4=CC(=O)C=C[C@]4(C)[C@H]3C(=O)C[C@]2(C)[C@@]1(O)C(=O)CO	inactive
CCNC(=O)[C@@H]1CCCN1C(=O)[C@H](CCCN=C(N)N)NC(=O)[C@H](CC(C)C)NC(=O)CNC(=O)[C@H](Cc1ccc(O)cc1)NC(=O)[C@H](CO)NC(=O)[C@H](Cc1c[nH]c2ccccc12)NC(=O)[C@H](Cc1cnc[nH]1)NC(=O)[C@@H]1CCC(=O)N1 ([pGlu]HWSYGLRP-NHEt)	inactive
CC(=O)N[C@@H](CO)C(=O)N[C@@H](CC(=O)O)C(=O)N[C@@H](CCCCN)C(=O)N1CCC[C@H]1C(=O)O (Ac-SDKP-OH)	inactive
CCCCN(CCN(CCCC)C(=O)N1CCOCC1)C(=O)N1CCOCC1	inactive
Cc1cc(CCCOc2c(C)cc(-c3noc(C(F)(F)F)n3)cc2C)on1	inactive
Nc1ccc(C(=O)N2CC3CC(CN(Cc4ccccc4)C3)C2)cc1	inactive
Cc1ccc(/C=N/n2c(-c3ccccc3)csc2=S)cc1	inactive
Cc1ccc(-c2ccccc2C#N)cc1	inactive
Cc1c(N)cccc1C(F)(F)F	inactive
Cc1cc(OCCOCC[N+](C)(C)Cc2ccccc2)ccc1C(C)(C)CC(C)(C)C	26.4 µM (active)
Nc1ncnc2c1ncn2Cc1c(F)cccc1Cl	inactive
CCN(CC)CC(=O)OCC(=O)[C@@]1(O)CC[C@H]2[C@@H]3CCC4=CC(=O)CC[C@]4(C)[C@H]3[C@@H](O)C[C@@]21C	inactive
CC(=O)N(CC(=O)N(C)C)c1ccccc1	inactive
C#Cc1ccc(-c2ccccc2F)cc1	inactive
COc1ccc2c(c1)c(CC(=O)OC/C=C(\C)CC/C=C(\C)CCC=C(C)C)c(C)n2C(=O)c1ccc(Cl)cc1	inactive
COc1ccc(-n2nc(CCC(=O)N(C)O)cc2-c2ccc(Cl)cc2)cc1	16.7 µM (active)
N#Cc1cc(NC(=O)C(=O)O)c(Cl)c(NC(=O)C(=O)O)c1	inactive
CN1N=C(C(N)=O)CCC1=O	inactive
C=CCNc1nc(NCC=C)nc(N2CCN(C(c3ccc(F)cc3)c3ccc(F)cc3)CC2)n1	inactive

tested on: not listed separately; assay: qHTS of pediatric cancer cell lines to identify multiple opportunities for drug repurposing: Primary screen for DAOY cells (AID 1347090); details: DAOY medulloblastoma viability, CellTiter-Glo luminescence, 48 h; series mostly up to 46 µM; also: nearly all actives have a fitted effect of over 55% in size
Procedure, shortened: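 Eight- or eleven-point concentration series, 48 h treatment at 37 degrees C in growth media; readout CellTiter-Glo luminescence. Potency and efficacy were taken from the concentration-response curves.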

SMILES	Potency
Cc1ccc(C(C)OC(=O)C2(C)CCC(C(=O)O)C2(C)C)cc1 (configuration not stated)	inactive
Cc1cc(O)c2c(O)c3c(O)cccc3cc2c1	inactive
O=C(CCCl)NCc1ccccc1	inactive
CCCCCCn1c(=O)c2c(ncn2C)n(C)c1=O	inactive
O=c1[nH]c2ccccc2c(=O)n1CCCl	inactive
CCc1cccc2c(CCO)c[nH]c12	inactive
[O-][n+]1cccc(/C(Cl)=N/OC[C@@H](O)CN2CCCCC2)c1	inactive
C[C@H]1C[C@H]2[C@@H]3CCC4=CC(=O)C=C[C@]4(C)[C@H]3C(=O)C[C@]2(C)[C@@]1(O)C(=O)CO	inactive
CCNC(=O)[C@@H]1CCCN1C(=O)[C@H](CCCN=C(N)N)NC(=O)[C@H](CC(C)C)NC(=O)CNC(=O)[C@H](Cc1ccc(O)cc1)NC(=O)[C@H](CO)NC(=O)[C@H](Cc1c[nH]c2ccccc12)NC(=O)[C@H](Cc1cnc[nH]1)NC(=O)[C@@H]1CCC(=O)N1 ([pGlu]HWSYGLRP-NHEt)	inactive
CC(=O)N[C@@H](CO)C(=O)N[C@@H](CC(=O)O)C(=O)N[C@@H](CCCCN)C(=O)N1CCC[C@H]1C(=O)O (Ac-SDKP-OH)	inactive
Cc1cc(CCCOc2c(C)cc(-c3noc(C(F)(F)F)n3)cc2C)on1	inactive
Nc1ccc(C(=O)N2CC3CC(CN(Cc4ccccc4)C3)C2)cc1	inactive
Cc1ccc(/C=N/n2c(-c3ccccc3)csc2=S)cc1	inactive
Cc1ccc(-c2ccccc2C#N)cc1	inactive
Cc1c(N)cccc1C(F)(F)F	inactive
Nc1ncnc2c1ncn2Cc1c(F)cccc1Cl	inactive
CC(=O)N(CC(=O)N(C)C)c1ccccc1	inactive
C#Cc1ccc(-c2ccccc2F)cc1	inactive
CCCCCN(CCCOC)C(=O)C(CCC(=O)O)NC(=O)c1ccc(Cl)c(Cl)c1 (configuration not stated)	inactive
COc1ccc2c(c1)c(CC(=O)OC/C=C(\C)CC/C=C(\C)CCC=C(C)C)c(C)n2C(=O)c1ccc(Cl)cc1	inactive
CC(C)OP(=O)(CP(=O)(OC(C)C)OC(C)C)OC(C)C	inactive
N#Cc1cc(NC(=O)C(=O)O)c(Cl)c(NC(=O)C(=O)O)c1	inactive
CN1C(CSCC(F)(F)F)Nc2cc(Cl)c(S(N)(=O)=O)cc2S1(=O)=O (configuration not stated)	inactive
CN1C(=O)c2ccccc2C1=O	inactive
CN1N=C(C(N)=O)CCC1=O	inactive
